Laboratory results from PubChem BioAssay (NCI).
This is part of a sample that, as a whole, favours compounds with a hit. Of some 83,000 tested, about 20% had one in any assay.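 Plates (96-well) were seeded with cells, treated with compound at one concentration, and incubated for 48 hours before percent growth was determined.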 Active and inactive are the calls of the source. The calls were made as follows: active = growth percent below 10; inactive = the rest.

Legend:
Experiment in all cases: NCI-60 one-dose screen, 48 h (100 = growth as untreated, 0 = no growth, -100 = all killed)
Settings in all cases: 10 µM unless noted
HCT-15 colon = tested on: HCT-15 colon
SNB-75 CNS = tested on: SNB-75 CNS
SNB-19 CNS = tested on: SNB-19 CNS
U251 CNS = tested on: U251 CNS
PC-3 prostate = tested on: PC-3 prostate
SK-MEL-5 melanoma = tested on: SK-MEL-5 melanoma
UACC-62 melanoma = tested on: UACC-62 melanoma
LOX IMVI melanoma = tested on: LOX IMVI melanoma
SK-MEL-28 melanoma = tested on: SK-MEL-28 melanoma

Measured: growth

COC1CC2c3ccccc3C1C(C)=[N+]2C (configuration not stated)
inactive: HCT-15 colon 101% | SNB-75 CNS 71.7% | SNB-19 CNS 100% | U251 CNS 99.1% | PC-3 prostate 84.8% | SK-MEL-5 melanoma 106% | UACC-62 melanoma 91.8% | LOX IMVI melanoma 94.7% | SK-MEL-28 melanoma 145%

COc1cc(/C=C/[N+](=O)[O-])c([N+](=O)[O-])cc1OC
active: HCT-15 colon -45.2% | UACC-62 melanoma -7.94% | LOX IMVI melanoma -68.1%
inactive: SNB-75 CNS 55.3% | SNB-19 CNS 96.3% | U251 CNS 15.7% | PC-3 prostate 51.5% | SK-MEL-5 melanoma 56.2% | SK-MEL-28 melanoma 38.4%

CC(=O)OC1CCC2(C)C(CCC3C2CC(=O)C2(C)C3CC(Sc3ccc(N(CCCl)CCCl)cc3)C2C(C)=O)C1 (configuration not stated)
inactive: HCT-15 colon 50.5% | SNB-75 CNS 111% | SNB-19 CNS 82.7% | U251 CNS 68.1% | PC-3 prostate 85.5% | SK-MEL-5 melanoma 93% | UACC-62 melanoma 67.9% | LOX IMVI melanoma 55.1% | SK-MEL-28 melanoma 99.8%

CC[C@H](C)[C@H](NC(=O)C12C3C4C1C1C2C3C41NC(C)=O)C(=O)N(C)[C@H](C[C@@H](OC(C)=O)c1nc(C(=O)N[C@@H](Cc2ccccc2)C[C@H](C)C(=O)OC)cs1)C(C)C (some centres not stated)
inactive: HCT-15 colon 24.8% | SNB-75 CNS 38.6% | SNB-19 CNS 56.1% | PC-3 prostate 11.3% | LOX IMVI melanoma 14.9% | SK-MEL-28 melanoma 59.6%
active: U251 CNS 9.8% | SK-MEL-5 melanoma -13.4%

CC[S][Hg][Cl]
inactive: HCT-15 colon 104% | SNB-75 CNS 93.6% | SNB-19 CNS 106% | U251 CNS 99.6% | PC-3 prostate 103% | SK-MEL-5 melanoma 106% | UACC-62 melanoma 103% | LOX IMVI melanoma 88.1% | SK-MEL-28 melanoma 111%

Cn1cc(-c2csc(-c3cn(CCCCN4CCCCC4)c4ccc(F)cc34)n2)c2cccnc21
inactive: HCT-15 colon 76% | SNB-75 CNS 68.8% | SNB-19 CNS 87.1% | U251 CNS 80.7% | PC-3 prostate 68.4% | LOX IMVI melanoma 75.9%
active: SK-MEL-5 melanoma -100% | SK-MEL-28 melanoma -78.2%

CCOc1ccccc1C(=O)OCC(Cl)(Cl)Cl
inactive: HCT-15 colon 110% | SNB-75 CNS 98.3% | SNB-19 CNS 107% | U251 CNS 102% | PC-3 prostate 96.5% | SK-MEL-5 melanoma 106% | UACC-62 melanoma 107% | LOX IMVI melanoma 104% | SK-MEL-28 melanoma 118%

COC(=O)[C@@]1(O)C[C@H]2O[C@]1(C)n1c3ccccc3c3c4c(c5c6ccccc6n2c5c31)C(=O)NC4
active: HCT-15 colon -29.3% | SNB-75 CNS -97.1% | SNB-19 CNS -27.9% | U251 CNS -67.1% | PC-3 prostate -50.3% | SK-MEL-5 melanoma -89.4% | UACC-62 melanoma -47.4% | LOX IMVI melanoma -69.2% | SK-MEL-28 melanoma -58.9%

CCOP(=O)(Nc1ccc2c(c1)/C(=N/NC(N)=S)c1ccccc1-2)OCC
inactive: HCT-15 colon 96.5% | SNB-75 CNS 80.6% | SNB-19 CNS 94.5% | PC-3 prostate 94.4% | SK-MEL-5 melanoma 84.4% | UACC-62 melanoma 77.7% | SK-MEL-28 melanoma 116%

[Cl][Hg][c]1cc[c]([Hg][Cl])o1
inactive: SNB-75 CNS 54.4% | SNB-19 CNS 15.4% | PC-3 prostate 51.3% | SK-MEL-5 melanoma 39.7% | UACC-62 melanoma 47.1% | SK-MEL-28 melanoma 49.1%
active: HCT-15 colon -47.3% | LOX IMVI melanoma -10.3%

CC(C)OC(=O)[C@H](C)NP(=O)(Oc1ccccc1)C1CCCN(O)C1=O (some centres not stated)
inactive: HCT-15 colon 93.1% | SNB-75 CNS 108% | SNB-19 CNS 98.8% | U251 CNS 105% | PC-3 prostate 94.5% | SK-MEL-5 melanoma 99.2% | UACC-62 melanoma 71.8% | LOX IMVI melanoma 85.3% | SK-MEL-28 melanoma 52.2%

COc1ccc(Nc2ccnc3cc(Cl)ccc23)cc1CN(CCCl)CCCl
active: HCT-15 colon -12.1% | SNB-75 CNS -10.8% | SNB-19 CNS -0.124% | U251 CNS -11% | PC-3 prostate -4.22% | SK-MEL-5 melanoma -88.4% | UACC-62 melanoma -87% | LOX IMVI melanoma -51.6% | SK-MEL-28 melanoma -38.3%

CC(C)(NC(=O)O[C@@H]1CN2CCC1CC2)c1csc(-c2ccc(F)cc2)n1
inactive: HCT-15 colon 102% | SNB-75 CNS 67.2% | SNB-19 CNS 97.9% | PC-3 prostate 99.5% | SK-MEL-5 melanoma 99.2% | UACC-62 melanoma 87.9% | LOX IMVI melanoma 90.5% | SK-MEL-28 melanoma 103%

CCCCCCCCCCCCCC[P+](CCCCCC)(CCCCCC)CCCCCC
active: HCT-15 colon 7.54% | SNB-75 CNS -31.4% | SNB-19 CNS 8.99% | U251 CNS -68.4% | PC-3 prostate -78.1% | SK-MEL-5 melanoma -100% | UACC-62 melanoma -28.1% | LOX IMVI melanoma -68.5% | SK-MEL-28 melanoma -97.8%

O=C(CC1(O)C(=O)N(Cc2ccccc2)c2ccccc21)c1ccc(C(=O)NCC2CCC3(CC2)OOC2(CCCCC2)OO3)cc1 (configuration not stated)
active: HCT-15 colon 0.81% | SNB-75 CNS -75.6% | U251 CNS -77.2% | PC-3 prostate -61% | UACC-62 melanoma 0.976% | LOX IMVI melanoma -84.1%
inactive: SNB-19 CNS 20.3% | SK-MEL-28 melanoma 63.1%

O=C([O][Hg][CH2]C1OCCOC1[CH2][Hg][O]C(=O)c1ccccc1)c1ccccc1 (configuration not stated)
active: HCT-15 colon -79.5% | LOX IMVI melanoma -92.7% | SK-MEL-28 melanoma -96.7%
inactive: SNB-75 CNS 92.5% | SNB-19 CNS 105% | U251 CNS 43% | PC-3 prostate 70.5% | SK-MEL-5 melanoma 93.1% | UACC-62 melanoma 106%
